An excerpt weighted towards active compounds, which were near 1.7% of everything screened.
TRPML1 agonist: qHTS for Agonists of the Human Mucolipin Transient Receptor Potential 1 (TRPML1) | TRPML1-expressing cells, Ca2+ dye fluorescence, FDSS | activation, % (concentration not given with the values) | 410,000 compounds, 0.12% hits; in the data active = activation above about 50%; inconclusive = mostly about 30% to 49%; also: 0% is about no effect
Target sequence (Q9GZU1 whole entry, looked up): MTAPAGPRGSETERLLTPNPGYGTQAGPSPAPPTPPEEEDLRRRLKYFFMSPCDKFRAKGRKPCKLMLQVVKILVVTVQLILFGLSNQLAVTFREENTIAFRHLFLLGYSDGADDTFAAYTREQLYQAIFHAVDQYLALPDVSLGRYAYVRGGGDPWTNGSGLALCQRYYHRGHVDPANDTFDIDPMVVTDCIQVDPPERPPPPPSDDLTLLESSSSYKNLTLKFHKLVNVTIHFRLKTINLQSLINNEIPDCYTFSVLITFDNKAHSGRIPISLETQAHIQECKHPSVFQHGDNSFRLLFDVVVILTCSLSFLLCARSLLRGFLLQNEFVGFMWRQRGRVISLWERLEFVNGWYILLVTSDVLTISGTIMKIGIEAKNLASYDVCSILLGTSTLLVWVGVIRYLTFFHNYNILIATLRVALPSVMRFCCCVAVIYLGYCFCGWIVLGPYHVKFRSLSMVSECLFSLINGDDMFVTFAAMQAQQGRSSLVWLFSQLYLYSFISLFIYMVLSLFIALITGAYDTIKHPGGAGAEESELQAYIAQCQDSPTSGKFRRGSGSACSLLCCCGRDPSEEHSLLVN
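Tet-induced TRPML1-DL cells, 1,500 per well, cultured overnight, were loaded with a no-wash Ca2+ dye for 45–90 min. Calcium fluorescence was recorded on the FDSS for 110 s after compound addition, before the EC80 agonist (4 uM 54-4) was added.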
TRHR enhancer: qHTS for Small Molecule Agonists and Allosteric Enhancers of Human TRH Receptor: Primary Screen for Enhancers | Thyrotropin-releasing hormone receptor (Homo sapiens), P34981 | TRHR cells, fluo-8 calcium fluorescence, EC20 TRH enhancement | enhancement, % at 2 µM | 360,000 compounds, 0.66% hits | AID 493056, 2011; in the data active = enhancement above about 30%; also: 0% is about no effect
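TRHR-expressing cells loaded with fluo-8 calcium dye were read kinetically (ex 480/em 530) during compound addition, then stimulated with an EC20 of TRH (10 nM final). Enhancement of the Gq-mediated intracellular calcium response was scored.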
TRPML1 inh: qHTS for Inhibitors of the Human Mucolipin Transient Receptor Potential 1 (TRPML1). 390,000 compounds, 0.02% hits. TRPML1-inducible cells, Ca2+ dye fluorescence, FDSS; active compounds read low; inhibition of EC80 agonist-evoked calcium signal. Mucolipin-1 (Homo sapiens), Q9GZU1. activity change, negative = inhibition, % (concentration not given with the values); in the data active = activity change below about -50%; inconclusive = between about -30% and that limit;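 also: stimulus is agonist 54-4 at its EC80 concentration; % is scaled to controls: 0 for no effect and ±100 for the full control effect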
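Calcium fluorescence in TRPML1-DL cells induced overnight with Tet: a 110 s read after compound pin addition, then a 110 s antagonist read after challenge with 54-4 at 4 uM final (EC80).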
TRHR ag: qHTS for Small Molecule Agonists and Allosteric Enhancers of Human TRH Receptor: Primary Screen for Agonists. Thyrotropin-releasing hormone receptor (Homo sapiens), P34981. TRHR cells, calcium flux fluo-8, FDSS agonist mode. activation, % at 2 µM. 360,000 compounds, 0.18% hits. AID 493084, 2011; in the data active = activation above about 30%; also: 0% is about no effect
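Steps: seed TRHR cells overnight; add fluo-8 no-wash Ca dye, RT 30 min–1.5 h; record 10 s baseline; pin-transfer compounds; monitor fluorescence 1 cycle/s for the agonist window. Calcium increases flag candidate agonists.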
hERG WT inh: qHTS for Inhibitors of KCHN2 3.1: Wildtype qHTS | U2OS, BacMam KCNH2, thallium flux FluxOr; active compounds read low | Voltage-gated inwardly rectifying potassium channel KCNH2 (Homo sapiens), Q12809 | activity change, % at 1.84 µM | 340,000 compounds, 0.37% hits;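 active = maximum activity change below -70%; inconclusive = maximum activity change between -70% and -50%; inactive = maximum activity change above -50%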; also: % is scaled to controls: 0 for no effect and ±100 for the full control effect
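U2OS cells transduced with wild-type KCNH2 virus are loaded with FluxOr dye for 45 min, and thallium flux is measured in kinetic reads before and after stimulation buffer. Rate constants are normalized to DMSO controls.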
KCNH2 3.1 block: qHTS for Inhibitors of KCHN2 3.1: Mutant qHTS; 340,000 compounds, 0.95% hits; activity change, % (tested at about 1.8 µM); U2OS KCNH2 3.1, thallium flux FluxOr; active compounds read low;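 active = maximum activity change below -70%; inconclusive = maximum activity change from -70% to -50%; inactive = maximum activity change above -50%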;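 also: thallium influx rate constant from kinetic fluorescence after stimulation buffer; % is scaled to controls: 0 for no effect and ±100 for the full control effect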
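We transduce U2OS cells with the mutant 3.1 virus, culture them overnight, load FluxOr with Red40 quencher for 45 min, then add stimulation buffer and read kinetically for 2 min to derive a normalized rate constant.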
An asterisk follows results filed as active; i = inactive; ? = inconclusive; . = not tested or not shown.

SMILES	TRPML1 agonist	TRHR enhancer	TRPML1 inh	TRHR ag	hERG WT inh	KCNH2 3.1 block
CC(=O)c1cccc(NC(=O)Nc2nc(C)cc(C)n2)c1	0	33*	4	-1	-7	26
CCOc1ccc(N2CC(C(=O)Nc3ccc(N4CCOCC4)cc3)CC2=O)cc1 (centres undefined)	0	-1	79	1	-104*	14
COc1cccc(-c2ccc(NC(=O)C3CCCN(CCCn4nc(C)cc4C)C3)cc2)c1 (centres undefined)	0	-3	31	0	1	-74*
COC(=O)c1ccc(Cn2nnc3c(=O)[nH]c(C4CCN(S(=O)(=O)c5ccc(F)cc5)CC4)nc32)cc1	1	-4	2	0	-46	?
O=C1CC2(CCN(C(=O)COc3ccc(Cl)cc3)CC2)Oc2ccccc21	0	2	-3	0	-47	-86*
O=C1NC(c2cccc(Cl)c2)Oc2ccccc21 (centres undefined)	0	32*	-7	0	-1	8
CCN(CC)C(=O)[C@H]1C[C@H](CC(=O)NCc2ccc(OC)c(OC)c2)C(=O)N2CCc3c([nH]c4ccc(Cl)cc34)[C@]12C	5	.	23	.	15	2
CCCCC/C=C/C1=CC(=O)C[C@H](c2ccc(OC)c(OC)c2)C1	0	4	10	0	-9	6
COc1ccccc1N1CCN(Cc2c[nH]c3ccccc23)CC1	0	-1	-1	0	35	-32
CC(Oc1ccc([N+](=O)[O-])cc1)C(=O)NCC1CCCO1 (centres undefined)	0	10	17	0	0	9
CN1CCN(CC(O)(c2ccc(Cl)cc2)c2ccc(Cl)cc2)CC1	0	-1	1	2	-20	-49
Cc1ccc(-n2c(C)cc(C(=O)C(=O)Nc3ccccc3)c2C)c(C)c1	0	0	4	-1	.	.
Cc1cc2oc3c(c(=O)c2cc1C)C(c1ccc(F)cc1)N(CCCN1CCOCC1)C3=O (centres undefined)	0	37*	12	-1	-30	8
O=C(Nc1nc2ccccc2s1)c1ccccc1	0	2	-6	1	.	0
Cc1cc(C)c(S(=O)(=O)N2CCN(C(=O)C3COc4ccccc4O3)CC2)c(C)c1 (centres undefined)	1	36*	-3	0	-5	22
O=C(Nc1ccc2c(c1)CCC2)C1CCN(c2c3c(nc4ncnn24)CCC3)CC1	5	25	10	-1	2	27
N#Cc1ccc(CN2CCN(CC(=O)NCCc3ccc(Cl)cc3Cl)CC2)cc1	1	17	51	-1	-79*	-80*
CCCN(CCC)Cc1c(C(=O)N/N=C/c2ccco2)nnn1-c1nonc1N	1	5	26	1	23	11
CN(C)CCCN(C(=O)c1cccc(N2C(=O)CCC2=O)c1)c1nc2cc3c(cc2s1)OCO3	.	32*	.	0	9	20
O=C(O)c1cccc(NS(=O)(=O)c2ccc(S(=O)(=O)N3CCOCC3)cc2)c1	1	-6	-25	-1	-11	-7
COc1cc(NC(=O)c2csc(-c3ccncc3)n2)cc(C(=O)Nc2cccc(C(F)(F)F)c2)c1	1	3	-7	1	?	-118*
COC(=O)c1oc2ccccc2c1NC(=O)/C=C/C(=O)O	0	0	19	0	-10	-74*
CCCc1cnc(NCCNCC(O)COc2ccc(Cl)c(Cl)c2)nc1 (centres undefined)	2	4	58	2	22	-98*
NC(=O)CSc1nc2scc(-c3ccc(Cl)cc3)c2c(=O)n1Cc1ccccc1	0	-2	2	1	i	-5
CN(C)S(=O)(=O)c1cccc(-c2nn(-c3ccccc3)cc2/C=C(\C#N)c2nc3ccccc3[nH]2)c1	0	2	-5	2	6	-76*
SMILES	TRPML1 agonist	TRHR enhancer	TRPML1 inh	TRHR ag	hERG WT inh	KCNH2 3.1 block
O=C1Nc2ccccc2CCC1Sc1nnc(-c2ccc(Cl)cc2)s1 (centres undefined)	-1	2	1	1	6	-72*
O=C(NC(N1CCOCC1)C(Cl)(Cl)Cl)c1ccco1 (centres undefined)	0	5	2	-1	-7	-3
O=C(Nc1ccc(F)cc1)Nc1ccc2c(c1)CCC2	1	35*	3	1	-13	-21
COc1cc2c(cc1OC)C(c1ccc(-c3ccc(Cl)cc3Cl)o1)=NCC2	0	-2	14	1	-4	-115*
COc1ccc(NC(=O)Cn2ncc3c4ccccc4n(Cc4ccccc4)c3c2=O)cc1OC	4	7	26	0	.	.
NC(=O)CC(NC(=O)Cc1ccc(Cl)cc1)c1ccc(NCC2CC2)c([N+](=O)[O-])c1 (centres undefined)	0	-6	-11	0	-194*	-42
O=C1C2C(c3ccccc3)C=CC(c3ccccc3)C2C(=O)N1C1CCCCC1 (centres undefined)	0	35*	-7	0	-1	-20
COc1ccc(-n2ncc(C(C)NS(=O)(=O)c3cccs3)c2C)cc1 (centres undefined)	0	31*	-9	-1	-1	12
Cc1cc(=O)oc2cc(NC(=O)C(CCCN=C(N)N)NC(=O)OCc3ccccc3)ccc12 (centres undefined)	0	-5	-52*	-1	-6	3
CN1C(=O)CC2(C=CC(=O)C=C2OC(=O)c2ccccc2)c2ccccc21 (centres undefined)	0	.	-12	.	.	.
O=C(NCCc1c[nH]c2ccccc12)c1ccc([N+](=O)[O-])o1	-1	.	-2	.	-9	5
CN1C(=O)[C@H]2[C@@H](/C=C/c3ccccc3)N3C(=O)CN(Cc4ccc(-c5ccccc5)cc4)C(=O)[C@@]3(Cc3ccccc3)[C@H]2C1=O	0	0	4	0	.	.
Cc1ccccc1C(=O)N1CCC(C(=O)N2CCCc3ccccc32)CC1	2	3	-14	2	-4	-1
O=C1CC(NS(=O)(=O)c2cccnc2)CN1c1cccc(F)c1 (centres undefined)	0	4	-11	0	-2	6
CC(NC(=O)c1cccnc1)C(c1cccs1)N1CCN(C)CC1 (centres undefined)	0	8	-5	0	3	-6
COc1cc2nc(CN3CCN(S(=O)(=O)c4ccccc4[N+](=O)[O-])CC3)[nH]c(=O)c2cc1OC	-1	.	-7	.	7	-1

Source: PubChem BioAssay (National Center for Advancing Translational Sciences (NCATS))
